According to PubChem BioAssay (NCI):
This is part of a sample that, as a whole, favours compounds with a hit. Of some 83,000 tested, about 20% had one in any assay.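 For each line, cells grew in 96-well plates with the test compound present at a single concentration for 48 hours.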 Values without a mark were called inactive. Activity calls are given as the source filed them. Rule for the calls: active = growth percent below 10; inactive = the rest.

Columns and labels:
Assay in all cases: NCI-60 one-dose screen, 48 h (100 = growth as untreated, 0 = no growth, -100 = all killed)
Conditions in all cases: 10 µM
RXF 393 renal = tested on: RXF 393 renal
M14 melanoma = tested on: M14 melanoma
U251 CNS = tested on: U251 CNS
SK-MEL-5 melanoma = tested on: SK-MEL-5 melanoma
CCRF-CEM leukemia = tested on: CCRF-CEM leukemia
OVCAR-4 ovarian = tested on: OVCAR-4 ovarian
T-47D breast = tested on: T-47D breast
MCF7 breast = tested on: MCF7 breast
HCT-116 colon = tested on: HCT-116 colon
HCC-2998 colon = tested on: HCC-2998 colon
KM12 colon = tested on: KM12 colon
HCT-15 colon = tested on: HCT-15 colon
LOX IMVI melanoma = tested on: LOX IMVI melanoma
UO-31 renal = tested on: UO-31 renal
SNB-75 CNS = tested on: SNB-75 CNS
UACC-62 melanoma = tested on: UACC-62 melanoma
ACHN renal = tested on: ACHN renal

SMILES | growth (RXF 393 renal) | growth (M14 melanoma) | growth (U251 CNS) | growth (SK-MEL-5 melanoma) | growth (CCRF-CEM leukemia) | growth (OVCAR-4 ovarian) | growth (T-47D breast) | growth (MCF7 breast) | growth (HCT-116 colon) | growth (HCC-2998 colon) | growth (KM12 colon) | growth (HCT-15 colon) | growth (LOX IMVI melanoma) | growth (UO-31 renal) | growth (SNB-75 CNS) | growth (UACC-62 melanoma) | growth (ACHN renal)
Cc1ccc2c(c1)C(=O)/C(=C/c1c[nH]c3ccccc13)S2 | -28.1% (active) | 64.2% | 22.7% | 59% | 29.2% | 40.9% | 33.5% | 18.6% | 14.2% | 65.8% | 35.1% |  |  |  |  |  | 
CCOC(=O)c1ccc(NC(=O)CSC(CC(=O)c2sc(Nc3ccccn3)nc2C)c2ccccc2F)cc1 (stereo not drawn) | -12.1% (active) | 0.872% (active) |  | 7.25% (active) | 3.92% (active) | 41.1% | 13.1% | -17.3% (active) | 1.05% (active) | -7.21% (active) | -50.8% (active) | -42% (active) | -76.8% (active) | -2.98% (active) |  |  | 
CC(C)(C)c1cc(/C=C2\S/C(=N/c3ncn[nH]3)NC2=O)cc(C(C)(C)C)c1O | -17.5% (active) |  | 2.45% (active) | -25.2% (active) | 11% | 33.8% |  | 8.22% (active) | 7.92% (active) | 14.5% | 20.2% | 11.5% |  |  | 19.3% | 1.85% (active) | 
COc1ccc(C(=O)COc2ccc(NC(=O)Nc3ccccc3)cc2)cc1 | 82.8% | 93.6% |  | 94.3% | 91% | 87.2% |  | 67.2% | 91% | 105% | 91.6% |  |  |  | 87.9% |  | 
O=C1NC(=S)S/C1=C\c1cn(-c2ccccc2)nc1-c1ccc([N+](=O)[O-])cc1 | 3.42% (active) |  |  | -33.3% (active) | 18.5% | 15% |  | 6.25% (active) | 5% (active) | 22.4% | 24.4% | 10.4% |  | 14% |  | 8.03% (active) | 
COc1cc(C2CC(c3ccccc3)=Nc3c(N)nc(N)nc3N2)ccc1Oc1nc(NCCO)nc(N2CCOCC2)n1 (stereo not drawn) | 95.7% |  | 98.1% | 98.7% | 92.4% | 105% |  | 83% | 105% | 115% | 102% |  | 107% | 94.2% |  |  | 
CCOC(=O)C1=C(N)N(c2ccc(C)cc2)C2=C(C(=O)CC(C)(C)C2)C1c1ccccc1Br (stereo not drawn) | 86.5% |  |  | 77.4% | 39.5% | 83.2% |  | 56.6% | 40.6% | 89.4% | 83.8% |  | 88.8% |  | 87.2% | 71.8% | 
COc1ccc(C(=O)COc2ccc(NC(=O)Nc3ccc(Cl)c(C(F)(F)F)c3)cc2)cc1 | -52.1% (active) |  | 24.3% | -67.3% (active) |  | 19% |  | 17.1% | 25.9% | 1.03% (active) | 13.6% |  | -60.5% (active) |  | 33% |  | 
O=C1S/C(=C\c2ccc([N+](=O)[O-])cc2)C(=O)N1CCN1CCCCC1 | 132% |  |  | 101% | 116% | 111% |  | 94.2% | 105% | 104% | 105% |  |  | 102% | 104% |  | 103%
O=[N+]([O-])c1cccc(-c2nnc3c(/C=C/c4ccccc4O)nc4ccccc4n23)c1 | 52.6% |  |  | 19.6% | 47.5% | 68.4% | 26.3% | 22.1% | 56.4% | 53.8% | 37.5% |  | 56.1% |  | 102% | 16% | 
COc1cc(C2CC(c3ccc(Oc4ccc(Cl)cc4)cc3)=NN2c2nc(-c3ccc(Cl)cc3)c(C#N)c(N3CCOCC3)n2)cc(OC)c1OC (stereo not drawn) | 107% |  |  | 97.8% | 111% | 103% |  | 84.6% | 106% | 100% | 101% |  | 80.6% | 79.2% |  |  | 96.5%
Cc1ccc2sc3c(c2c1)Oc1nc[nH]c(=O)c1C3c1cccc(F)c1 (stereo not drawn) | 109% |  | 97.1% | 96.4% | 107% | 91.7% | 83.9% | 60.9% | 89.3% | 118% | 100% |  |  | 66.3% |  | 74.5% | 
Cc1ccc(COc2ccc(NC(=O)Nc3ccc(Cl)c(C(F)(F)F)c3)cc2)cc1 | 75.5% |  |  | 79.9% | 60.7% | 66.4% | 33.7% | 41.6% | 69.7% | 83.7% |  | 52.2% |  |  |  |  | 
COc1ccc(C2OC[C@@]3(C)C4CC[C@]5(C)C(CC=C6C7CC(C)(C)CC[C@]7(C(=O)O)CC[C@]65C)[C@@]4(C)C[C@@H](O)[C@@H]3O2)cc1 (stereo partly drawn) | 89% |  |  | 80.5% | 50.3% | 86.9% |  | 50.9% | 43.3% | 101% | 54.4% |  |  | 57.9% |  |  | 
COc1ccc(Cc2nn(CC(=O)N/N=C/c3ccc([N+](=O)[O-])cc3)c(=O)c3c(C)noc23)cc1 | 55.5% |  |  | 92.8% | 69.5% | 1.77% (active) |  | 55% | 27% | 105% | 79.7% |  | 26.4% | 63% |  |  | 47.7%
COc1cccc(O)c1/C=C1\SCc2cc3c(OC)cccc3[o+]c21 |  | 106% | 114% |  | 101% |  |  | 90% | 107% | 114% | 110% | 111% |  |  |  |  | 104%
CC1(C)CC(=O)C2=C(C1)N(Cc1ccc(C(=O)O)cc1)C1=C(C(=O)CC(C)(C)C1)C2c1ccc(Cl)cc1 | 111% |  | 105% | 99.9% | 102% | 99.5% |  | 89.6% | 106% | 101% | 108% |  |  |  | 94.5% | 89.9% | 
O=C(CC(=O)Nc1ccc(Oc2ncnc3scc(Nc4n[nH]c(=S)s4)c23)cc1)Nc1ccc(Br)cc1 | 129% |  | 103% | 98% | 75.9% | 106% | 86.3% | 86.8% | 107% | 112% |  |  | 66.2% |  |  | 82.2% | 106%
COc1cc2oc(-c3cccc(C(=O)Nc4ccc(Cl)cc4)c3)cc(=O)c2c(OCCN)c1OC | -85% (active) |  | -84.2% (active) | -94.7% (active) | -52.6% (active) | -62.9% (active) | -73.8% (active) | -71.5% (active) | -90.3% (active) | -80.8% (active) | -83.2% (active) |  |  |  | -73.5% (active) | -86.7% (active) | 
O=C(CSc1nc2ccccc2c(=O)n1-c1ccc(Cl)cc1)Nc1ccc(-c2nc3ccccc3[nH]2)cc1 | -35.1% (active) |  |  | 47.7% |  | -75.6% (active) |  | -68.3% (active) | -84.3% (active) | 4.31% (active) | 17% |  |  |  | -39.1% (active) |  | 3.26% (active)
COc1ccc(-n2c(SCC(=O)NNS(=O)(=O)c3ccccc3)nc3ccc(Cl)cc3c2=O)cc1 | 100% |  |  | 98.9% | 108% | 98.2% | 94.8% | 83.2% | 95.6% | 118% | 102% |  |  |  |  |  | -8.76% (active)
COc1ccc(NCc2cn(-c3ccc(C(=O)O)cc3)nc2-c2ccc(F)cc2)cc1C(F)(F)F | 75.4% |  |  | 26.7% | 41.6% | 57.2% | 47.5% | 30.5% | 39.5% | 51.7% | 24.1% |  |  | 35.9% |  | 13.4% | 
O=C(Nc1ccc(Oc2ncnc3scc(Nc4n[nH]c(=S)s4)c23)cc1)C1(C(=O)Nc2cccc(C(F)(F)F)c2)CC1 | 118% |  |  | 95% | 111% | 108% | 86.7% | 23.3% | 99.7% | 107% |  |  |  | 69.4% | 104% |  | 
C#C[C@]1(O)CC[C@H]2[C@@H]3CC=C4c5sc(Nc6ccc(N(C)C)cc6)nc5CC[C@]4(C)[C@H]3CC[C@@]21C | -51.3% (active) |  |  | 0.6% (active) | -1.45% (active) | 36.1% |  | -36.2% (active) | -77.9% (active) | 33.4% | 2.83% (active) |  |  |  |  |  | -4.47% (active)
Fc1ccc(/C=C/c2nc3ccccc3n3c(-c4ccc(Cl)cc4)nnc23)cc1 | 58.8% |  | 73% | 76.5% | 0.524% (active) | 69% |  | 12.9% | 41.8% | 102% | 80.2% |  |  |  | 86.8% |  | 47.5%
